Measured values from PubChem BioAssay.
Where “and” joins values, the source holds several entries; their conditions need not be identical. Equal values may be shown once. Calls of active or inactive are those of the source.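 How the source made its calls, unless noted: active means inhibition at or above 50% relative to wild type and mutant plate controls; inactive means inhibition below 50%.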

How the values were obtained:
[1] = inhibitors of TNFa-induced NFkB p65 translocation, primary screen, imaging, HUVEC, MLSMR starter and 10KST1 sets (AID 438;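 active means inhibition above 20% together with a positive visual image hit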;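 further: compound added about 3h40 before a 20 min TNFalpha stimulation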;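 on inhibition: signal is the nuclear over cytoplasmic p65 intensity ratio per well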); details: HUVEC TNFa-induced p65 nuclear translocation; cell count: measured here: nuclei count (cytotoxicity indicator), at 2.08 µM; inhibition: at 2 µM, stronger effect = higher value, 0% TNFa-plus-vehicle, 100% no-TNFa wells
[2] = inhibitors of mutant huntingtin aggregation, primary screen, imaging, exon1htt(103Q)mCFP cells, high-content imaging (AID 483;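 active means visual image review flags a hit and inhibition of aggregation exceeds 20%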;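 further: compound exposure lasted 3 days before fixation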;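 on nuclei count: percent of the per-plate median nuclei count of sample wells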); details: exon1htt(103Q)mCFP cell line, aggregate imaging, at 2 µM; inhibition of aggregation: stronger effect = higher value; nuclei count: measured here: cell count, toxicity
[3] = inhibitors of E-selectin induction by TNFa, primary screen, imaging, HUVEC, immunofluorescence, MLSMR starter and 10KST1 sets (AID 487;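 active means visually confirmed hit in the image check and inhibition above 20%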;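 on inhibition: signal is fraction of cell area covered by stained E-selectin grains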;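 on nuclei count: 100% = median nuclei count of all wells on the same plate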); details: HUVEC TNFalpha-induced E-selectin immunofluorescence imaging, at 2 µM; inhibition: stronger effect = higher value; nuclei count: measured here: cell number, toxicity
[4] = DUSP6 inhibitors restoring Erk phosphorylation by chemical complementation, primary imaging in DUSP6-transfected HeLa (AID 609;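 active means compounds giving at least 50% inhibition in the cell-based MKP-3 phosphatase rescue imaging test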;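 on inhibition: phospho-Erk level distribution per well compared with pooled transfected vehicle control wells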); details: HeLa MKP-3 transfected, phospho-Erk imaging KS statistic, at 10 µM, cells stimulated with TPA for 15 min
[5] = molecular target: Dual specificity protein phosphatase 6 (Homo sapiens) (UniProt Q16828); test: as above; details: HeLa MKP-3 transfected, phospho-Erk imaging KS statistic; at 10 µM; stronger effect = higher value; cells stimulated with TPA for 15 min
Dual specificity protein phosphatase 6 (Homo sapiens), sequence (Q16828 whole entry, looked up): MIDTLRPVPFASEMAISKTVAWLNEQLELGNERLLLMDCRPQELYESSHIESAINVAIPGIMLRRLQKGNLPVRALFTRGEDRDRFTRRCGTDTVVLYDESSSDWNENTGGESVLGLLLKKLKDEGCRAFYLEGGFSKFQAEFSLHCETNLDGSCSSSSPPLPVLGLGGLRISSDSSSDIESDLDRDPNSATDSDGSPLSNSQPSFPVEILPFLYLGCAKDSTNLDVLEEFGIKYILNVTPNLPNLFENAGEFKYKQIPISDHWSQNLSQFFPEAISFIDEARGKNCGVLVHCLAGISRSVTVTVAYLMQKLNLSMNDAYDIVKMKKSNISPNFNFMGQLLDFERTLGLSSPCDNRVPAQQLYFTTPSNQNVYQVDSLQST

[6] = molecular target: Voltage-gated potassium channel subunit beta-2 (Rattus norvegicus) (UniProt P62483); test: KvBeta enzyme negative modulators, primary screen, biochemical, NADPH fluorescence (AID 622;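 active means fluorescence slope higher than the sample average by over 3 SD, cut at about -0.22 in these data, passing the limit was not always enough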;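 further: slope of raw intensity against log time taken from 70 to 1610 s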); details: recombinant KvBeta, 4-cyanobenzaldehyde reduction, at 10 µM, stronger effect = higher value
Voltage-gated potassium channel subunit beta-2 (Rattus norvegicus), sequence (P62483 whole entry, looked up): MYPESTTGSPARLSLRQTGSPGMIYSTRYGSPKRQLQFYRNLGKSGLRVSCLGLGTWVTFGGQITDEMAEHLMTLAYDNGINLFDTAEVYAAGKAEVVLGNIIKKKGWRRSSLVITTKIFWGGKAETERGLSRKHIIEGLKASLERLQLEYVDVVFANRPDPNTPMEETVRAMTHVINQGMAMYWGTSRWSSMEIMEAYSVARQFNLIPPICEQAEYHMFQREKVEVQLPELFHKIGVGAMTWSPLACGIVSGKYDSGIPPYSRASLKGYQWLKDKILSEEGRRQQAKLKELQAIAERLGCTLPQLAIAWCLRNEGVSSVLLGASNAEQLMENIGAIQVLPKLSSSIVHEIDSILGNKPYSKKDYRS

[7] = molecular target: Voltage-gated potassium channel subunit beta-2 (Rattus norvegicus) (UniProt P62483); test: KvBeta positive modulators, primary screen, biochemical, NADPH fluorescence (AID 623;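 active means NADPH fluorescence slope more negative than the mean of all samples by about 3 SD, 99.7% confidence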;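 further: fluorescence intensity change per second fitted from 20 to 320 s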); details: Recombinant KvBeta, NADPH fluorescence decrease slope, 10 min; at 10 µM; stronger effect = lower value
[8] = molecular target: Alpha-2C adrenergic receptor (Homo sapiens) (UniProt P18825); test: modulators of alpha2C/GIRK thallium flux, primary screen, cell-based, HEK293 alpha2C/GIRK1/2 (AID 624;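 active means fluorescence slope after compound addition differing from the mean of all screened samples at 99.7% confidence, in either direction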;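 further: slope of fluorescence ratio to pre-addition baseline per second over 15 to 24 s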); details: thallium flux BTC fluorescence, at 10 µM, actives lie on both sides
Alpha-2C adrenergic receptor (Homo sapiens), sequence (P18825 whole entry, looked up): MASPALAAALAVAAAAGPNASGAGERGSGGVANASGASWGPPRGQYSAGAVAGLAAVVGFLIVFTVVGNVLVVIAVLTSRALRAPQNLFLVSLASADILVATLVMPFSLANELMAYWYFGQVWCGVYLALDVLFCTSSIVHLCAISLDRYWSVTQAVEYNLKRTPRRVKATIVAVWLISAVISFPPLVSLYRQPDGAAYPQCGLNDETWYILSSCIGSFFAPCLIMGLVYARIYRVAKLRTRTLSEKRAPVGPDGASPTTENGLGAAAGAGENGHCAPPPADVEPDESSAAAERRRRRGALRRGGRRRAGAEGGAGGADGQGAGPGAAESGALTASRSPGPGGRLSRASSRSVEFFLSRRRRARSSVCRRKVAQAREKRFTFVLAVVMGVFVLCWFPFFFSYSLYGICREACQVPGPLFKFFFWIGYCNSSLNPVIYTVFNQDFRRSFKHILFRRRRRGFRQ

[9] = molecular target: Muscarinic acetylcholine receptor M4 (Homo sapiens) (UniProt P08173); test: compounds altering M4/GIRK thallium flux, either direction, primary screen, M4 allosteric agonist project, cell-based, HEK293 M4/GIRK, BTC-AM (AID 625;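 active means fluorescence slope after compound addition differing from the mean of all tested samples at 99.7% confidence, mostly higher but some lower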;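 further: thallium influx through GIRK channels coupled to M4 in HEK293 cells with BTC-AM dye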); details: at 10 µM, actives lie on both sides
Muscarinic acetylcholine receptor M4 (Homo sapiens), sequence (P08173 whole entry, looked up): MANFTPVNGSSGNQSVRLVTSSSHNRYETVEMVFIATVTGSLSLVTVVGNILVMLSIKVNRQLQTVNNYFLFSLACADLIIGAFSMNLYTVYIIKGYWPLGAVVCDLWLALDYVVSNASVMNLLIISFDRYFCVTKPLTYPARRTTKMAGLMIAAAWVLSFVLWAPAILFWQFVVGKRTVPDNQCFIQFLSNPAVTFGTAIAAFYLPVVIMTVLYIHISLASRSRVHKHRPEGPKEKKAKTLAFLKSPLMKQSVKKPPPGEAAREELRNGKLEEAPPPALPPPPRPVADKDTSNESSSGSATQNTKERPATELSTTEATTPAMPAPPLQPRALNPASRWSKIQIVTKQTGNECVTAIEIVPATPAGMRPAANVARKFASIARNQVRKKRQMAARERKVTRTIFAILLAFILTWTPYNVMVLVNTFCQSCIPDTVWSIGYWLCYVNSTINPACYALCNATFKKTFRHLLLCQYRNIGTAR

[10] = inhibitors of larval lipid processing in zebrafish, primary screen, whole organism, PED6 fluorescence, gall bladder and intestine (AID 686;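 active means a full or partial loss of lipid-probe fluorescence in the fish gall bladder, intestine or both, judged by eye; inactive means no fluorescence loss, or compound toxic to the fish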;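 further: larvae 5 to 7 days old with five fish per well; signal comes from phospholipase A2 cleavage of quenched PED6 carried via bile; overnight exposure to compound and PED6 before scoring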); details: Zebrafish larvae PED6 lipid processing, fluorescence scoring; screened at 20 µM (by protocol)
[11] = inhibitors of Chlamydomonas gravitaxis, primary screen, whole organism, Chlamydomonas reinhardtii, WT vs cilia-less mutant, absorbance, 96-well (AID 463189); details: OD600 absorbance, 2 days, at 10 µM, stronger effect = higher value;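 further: 0% = wild type cc124 cells in DMSO and 100% = ciliumless bld1 mutant cells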
[12] = inhibitors of Sendai virus-induced IRF3 signaling, primary screen, TLR/RLR signaling modifier project, cell-based, Sendai virus stimulus, luciferase, 10K MLSCN set (AID 602276;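 active means inhibition at or above 50% at 10 µM; inactive means inhibition below 50%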;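 further: firefly luciferase from ISG56 promoter only with Renilla not read in this screen; 0% = Sendai virus plus DMSO and 100% = medium plus DMSO without virus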); details: HEK293 RL24 IRF3 luciferase reporter, at 10 µM, stronger effect = higher value
[13] = inhibitors of poly I:C-induced TLR3 signaling, primary screen, cell-based, poly I:C stimulus, luciferase, 10K MLSCN set (AID 602277;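 active means inhibition of the reporter signal at or above 50%; inactive means inhibition below 50%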); details: HEK293-TLR3 RL24 IRF3 luciferase reporter, at 10 µM, stronger effect = higher value
[14] = measured here: cell density z-score
[15] = measured here: nuclear c-Myc green intensity z-score
[16] = measured here: nuclear pErk red intensity z-score, stronger effect = higher value

Row | SMILES | cell count [1] | inhibition [1] | inhibition of aggregation [2] | nuclei count [2] [%] | inhibition [3] | nuclei count [3] [%] | z-score [4, 14] | z-score [4, 15] | z-score [4, 16] | inhibition [5] | fluorescence slope [6] | NADPH fluorescence slope [7] | slope [8] | fluorescence slope [9] | outcome [10] | inhibition [11] | inhibition [12] | inhibition [13]
1 | CCOC(=O)Cc1nnc(Nc2cccc(O)c2)c2ccccc12 | 621 | -1.7% (inactive) | -13.1% (inactive) | 99.2 | -46.3% (inactive) | 131 | -1.97 | 0.184 | 0.582 | -15.1% (inactive) | -0.457 (inactive) | -9.4e-05 (inactive) | 0.00496 (inactive) | 0.0057 (inactive) | inactive | -9.07% (inactive) | 0.504% (inactive) | -8.25% (inactive)
2 | CCN1CCc2c(C#N)c(N3CCOCC3)nc(NCc3ccccc3)c2C1 | 507 | 9.3% (inactive) | 4.7% (inactive) | 80.7 | -218% (inactive) | 110 | 0.377 | -1.7 | 2.2 | -11.5% (inactive) | -0.484 (inactive) | -3.1e-05 (inactive) | 0.00496 (inactive) | 0.00486 (inactive) | inactive | 27.4% (inactive) | 10.8% (inactive) | 10.8% (inactive)
3 | COCCNc1oc(-c2ccc(C)cc2)nc1C#N | 405 | 1.6% (inactive) | 12.5% (inactive) | 88.9 | -23.4% (inactive) | 129 | -0.898 | 0.297 | 1.87 | 18.2% (inactive) | -0.461 (inactive) | -5.9e-05 (inactive) | 0.00692 (inactive) | 0.00552 (inactive) | inactive | 4.66% (inactive) | -24.8% (inactive) | -85.8% (inactive)
4 | COc1ccc(OC)c(C2/C(=C(\O)c3ccc4c(c3)OCCO4)C(=O)C(=O)N2CCCN(C)C)c1 (configuration not stated) | 490 | -0.9% (inactive) | -12.7% (inactive) | 115 | -76.5% (inactive) | 130 | 0.935 | 0.819 | -1.07 | 18.2% (inactive) | -0.459 (inactive) | -0.000132 (inactive) | 0.0076 (inactive) | 0.00426 (inactive) | inactive | 40.2% (inactive) | 11% (inactive) | 23.3% (inactive)
5 | CC(C(=O)O)c1ccc(-c2ccccc2)c(F)c1 (configuration not stated) | 557 | -7.8% (inactive) | -18.5% (inactive) | 101 | -48.5% (inactive) | 113 | 2.7 | -2.89 | 0.18 | 23.4% (inactive) | -0.456 (inactive) | -6e-05 (inactive) | 0.0055 (inactive) |  |  | 42.5% (inactive) | 18.5% (inactive) | 42.9% (inactive)
6 | O=C(Nc1nccs1)NC(C(F)(F)F)C(F)(F)F | 620 | 10.3% (inactive) | -10.4% (inactive) | 101 | 14.4% (inactive) | 95.3 | 0.47 | -0.00766 | -0.375 | 3.49% (inactive) | -0.522 (inactive) | -4.1e-05 (inactive) | 0.00624 (inactive) | 0.00652 (inactive) | inactive | 28.7% (inactive) | 22.5% (inactive) | 33.5% (inactive)
7 | C=C(C)C1Cc2c(C)nn(-c3nc(C)cc(C)n3)c2C1 (configuration not stated) | 462 | -2.7% (inactive) | 5% (inactive) | 84.7 | -50.5% (inactive) | 121 | 0.411 | 1.2 | 0.938 | 1.98% (inactive) | -0.396 (inactive) | -3.5e-05 (inactive) | 0.00521 (inactive) | 0.00615 (inactive) | inactive | 51.6% (active) | 11.3% (inactive) | 16.4% (inactive)
8 | Cc1cc(OCC(=O)Nc2ccc3oc(-c4ccncc4)nc3c2)ccc1Cl | 485 | -6.9% (inactive) | -19.2% (inactive) | 100 | -81.7% (inactive) | 122 | 0.451 | -0.406 | -0.15 | 7.73% (inactive) | -0.458 (inactive) | -1.3e-05 (inactive) | 0.00694 (inactive) |  |  | -0.755% (inactive) | -19.3% (inactive) | -47.1% (inactive)
9 | C=CCn1c(SCC(=O)c2ccccc2)nnc1-c1ccc2c(c1)OCO2 | 728 | -2.4% (inactive) | -1% (inactive) | 92.4 | -60.6% (inactive) | 117 | 0.143 | 0.0826 | 1.39 | -13.3% (inactive) | -0.528 (inactive) | -3.6e-05 (inactive) | 0.00455 (inactive) | 0.00674 (inactive) | inactive | -7.63% (inactive) | -8.67% (inactive) | -3.99% (inactive)
10 | c1ccc(-c2nnc(OCCN3CCOCC3)c3ccccc23)cc1 | 493 | -3.3% (inactive) | 18.6% (inactive) | 114 | -85.3% (inactive) | 126 | 0.666 | 0.289 | 1.89 | -5.26% (inactive) | -0.415 (inactive) | -0.000176 (inactive) | 0.00622 (inactive) |  |  | -11.2% (inactive) | 15.1% (inactive) | 20.9% (inactive)
11 | N#Cc1c(N2CCOCC2)nc(N2CCCCC2)c2c1CCN(C1CCCCC1)C2 | 486 | -5.3% (inactive) | 6.4% (inactive) | 102 | -130% (inactive) | 119 | -0.146 | 1.29 | 0.496 | -13.3% (inactive) | -0.442 (inactive) | -0.000108 (inactive) | 0.00466 (inactive) | 0.00444 (inactive) | inactive | 2.06% (inactive) | -1.64% (inactive) | 99% (active)
12 | CCCn1c(=O)c2[nH]c(C3CCCC3)nc2n(CCC)c1=O | 503 | -3.1% (inactive) | 26% (inactive) | 92.4 | -83.5% (inactive) | 117 | 0.276 | -0.431 | -1.23 | 3.59% (inactive) | -0.432 (inactive) | -7.8e-05 (inactive) | 0.00398 (inactive) |  |  | 4.71% (inactive) and -9.34% (inactive) | 14.1% (inactive) | 38.5% (inactive)
13 | Cc1ccc(S(=O)(=O)NC(=O)NN2CCCCCC2)cc1 | 604 | -5.1% (inactive) | 0% (inactive) | 99.6 | -81.9% (inactive) | 122 | 0.424 | 0.978 | -1.05 | 21.2% (inactive) | -0.457 (inactive) | -5.8e-05 (inactive) | 0.00471 (inactive) |  |  | 6.39% (inactive) and 32.8% (inactive) | 9.08% (inactive) | 19.5% (inactive)
14 | CCOC(=O)CSC1=C(C#N)C(c2ccc(C)cc2)C(C(=O)OC)C(=O)N1 (configuration not stated) | 643 | 4.3% (inactive) | -1.7% (inactive) | 81.9 | -39.2% (inactive) | 133 | 0.598 | 0.472 | -0.921 | 2.92% (inactive) | -0.474 (inactive) | -8.1e-06 (inactive) | 0.00434 (inactive) | 0.00679 (inactive) | inactive | 6.69% (inactive) | -15.1% (inactive) | -12.7% (inactive)
15 | c1ccc(-c2ccc(C(c3ccccc3)n3ccnc3)cc2)cc1 (configuration not stated) | 591 | 2% (inactive) | 10.9% (inactive) | 91.4 | -58.4% (inactive) | 106 | -1.14 | 0.79 | -0.101 | 16.8% (inactive) | -0.555 (inactive) | -3.5e-05 (inactive) | 0.00412 (inactive) | 0.00623 (inactive) | inactive | 13.3% (inactive) | 2.51% (inactive) | 18.2% (inactive)
16 | CCN(CC)CCN1C(=O)C(O)=C(C(=O)c2ccco2)C1c1ccccn1 (configuration not stated) | 439 | -6.3% (inactive) | 16.5% (inactive) | 89.2 | -87.6% (inactive) | 123 | 0.101 | -1.41 | 0.388 | 3.5% (inactive) | -0.431 (inactive) | -0.000163 (inactive) | 0.005 (inactive) |  |  | 14.9% (inactive) | 15.6% (inactive) | 18.9% (inactive)
17 | CCN(CC)CCNC(=O)c1ccc(NC(C)=O)cc1 | 497 | -5.5% (inactive) | -5.6% (inactive) | 94.5 | 15.6% (inactive) | 104 | -0.982 | 0.436 | 0.661 | 5.79% (inactive) | -0.442 (inactive) | -5.7e-05 (inactive) | 0.00544 (inactive) |  |  | -7.67% (inactive) and -9.65% (inactive) | 12.9% (inactive) | 42.8% (inactive)
18 | Cn1c(/C(C#N)=C/Nc2ccccn2)nc2ccccc21 | 346 | 4.3% (inactive) | -16.9% (inactive) | 88.4 | -44% (inactive) | 135 | -0.331 | -0.988 | 1.63 | 5.26% (inactive) | -0.224 (inactive) | -0.000107 (inactive) | 0.00613 (inactive) |  |  | 2.14% (inactive) | -13.3% (inactive) | -19.7% (inactive)
19 | C[C@@H]1CCC[C@H](C)N1NC(=O)c1ccc(Cl)c(S(N)(=O)=O)c1 | 625 | 7.2% (inactive) | 0.7% (inactive) | 108 | -55.3% (inactive) | 111 | -0.0459 | -0.463 | -0.78 | 21.2% (inactive) | -0.465 (inactive) | -5.1e-05 (inactive) | 0.00499 (inactive) |  |  | 24.4% (inactive) | 3.39% (inactive) | 20% (inactive)
20 | CC(=O)Nc1ccc(Oc2ccc3nc(C)[nH]c3c2)cc1 | 566 | -6.8% (inactive) | 13% (inactive) | 95.6 | -129% (inactive) | 133 | -0.271 | -0.885 | -1.67 | 13.7% (inactive) | -0.504 (inactive) | -3.4e-05 (inactive) | 0.00532 (inactive) | 0.00521 (inactive) | inactive | 5.53% (inactive) | -8.22% (inactive) | -0.929% (inactive)
